RORgamma inh: inhibitors of mouse ROR gamma transcriptional activity; P51450; actives 5.4% (n = 310,000); Potency, µM (series often up to 53.6 µM), for inactives: at the top dose activity change, negative = inhibition, actives largely listed as inhibitors; AID 2551; Drosophila S2 Gal4-RORgamma UAS-luciferase reporter, 20 h; further: on the % scale 0 is the no-effect control and ±100 the full control effect; nearly all actives have a fitted effect of over 60% in size
Target sequence (P51450 whole entry, looked up, the tested form may be a part): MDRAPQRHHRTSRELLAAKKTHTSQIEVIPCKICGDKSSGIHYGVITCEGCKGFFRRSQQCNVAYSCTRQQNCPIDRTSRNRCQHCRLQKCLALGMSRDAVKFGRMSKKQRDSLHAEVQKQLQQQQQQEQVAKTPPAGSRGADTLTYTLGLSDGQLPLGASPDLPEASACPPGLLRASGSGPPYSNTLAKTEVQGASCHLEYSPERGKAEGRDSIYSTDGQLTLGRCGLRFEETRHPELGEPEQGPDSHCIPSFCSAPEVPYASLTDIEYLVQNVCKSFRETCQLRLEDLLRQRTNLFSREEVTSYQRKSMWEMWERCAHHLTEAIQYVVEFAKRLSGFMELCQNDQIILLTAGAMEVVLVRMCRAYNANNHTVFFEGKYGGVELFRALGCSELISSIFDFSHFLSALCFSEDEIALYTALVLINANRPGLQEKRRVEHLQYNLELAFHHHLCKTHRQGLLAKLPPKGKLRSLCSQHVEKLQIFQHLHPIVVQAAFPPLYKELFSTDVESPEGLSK
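Luminescence from a UAS-regulated Photinus luciferase reporter in stably transfected Drosophila Schneider cells is measured; decreased signal marks ROR gamma inhibition. Fusion expression is induced by 700 uM copper sulfate for 20 hr.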
Gal4-VP16 FLuc: counter-screen for ROR gamma inhibitors: Gal4-VP16 reporter; Drosophila S2 Gal4-VP16 UAS-luciferase, luminescence, 20 h; Potency, µM (series often up to 53.6 µM), for the others: top-dose activity, negative = inhibition, hits mostly inhibitors; actives 3.5% (n = 310,000); AID 2546;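 further: Gal4-VP16 expression switched on by copper sulfate through the metallothionein promoter; on the % scale 0 is the no-effect control and ±100 the full control effect; nearly all actives have a fitted effect of over 50% in size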
Epigenetic derep: derepresses silenced GFP reporter in murine cells. murine LDR cells, GFP reporter derepression, 30 h. actives 0.2% (n = 280,000). Potency, µM (top dose mostly 53.9 µM), for inactives: at the top dose GFP activation, hits mostly activators; further: % of control where 0% means no effect; nearly all actives have a fitted effect of over 60% in size
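GFP-positive cell count by laser-scanning cytometry (objects 20–120 um) after 30 h, 37 C compound exposure of murine LDR cells; reporter is CMV-GFP integrated at a silenced locus, inducible by HDAC or DNMT inhibitors.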
Sfp PPTase inh: blocks B. subtilis Sfp PPTase activity; Q9F4F7; Biochemical Sfp PPTase activity, qHTS; Potency, µM, for inactives: largest response in the series, negative = inhibition, most hits filed as inhibitors; actives 3.5% (n = 310,000); AID 1490;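 further: the enzyme is Sfp with the accession as filed and its product quenches rhodamine fluorescence; 0% = enzyme reaction without inhibitor and -100% = no enzyme wells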
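Fluorescence-quenching assay: 15 nM Sfp-PPTase preincubated 15 min at room temperature with compound, then 5 uM rhodamine-CoA and 12.5 uM BHQ-2-labelled YbbR peptide added. Fluorescence (ex 525/em 598 nm) read at start and after 30 min; difference gives rate.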
ClpP mod: qHTS Assay for Activators of ClpP. ATP-dependent Clp protease proteolytic subunit (Bacillus subtilis (strain 168)), P80244. purified B. subtilis ClpP, FRET peptide cleavage, 20 min. Potency, µM (highest dose often 57.5 µM), without a hit: at the top dose activity change, negative = active. actives 1.9% (n = 340,000). AID 651965, 2013; active means well fitted falling curve with a large enough effect; inconclusive means small, poorly fitted or top-dose-only effect; inactive means no such curve, though single readings can be large or run the other way; further: the source files actives as falling curves though it sought activators and does not explain the sign; nearly all actives have a fitted effect of over 65% in size
Target sequence (P80244 whole entry, looked up): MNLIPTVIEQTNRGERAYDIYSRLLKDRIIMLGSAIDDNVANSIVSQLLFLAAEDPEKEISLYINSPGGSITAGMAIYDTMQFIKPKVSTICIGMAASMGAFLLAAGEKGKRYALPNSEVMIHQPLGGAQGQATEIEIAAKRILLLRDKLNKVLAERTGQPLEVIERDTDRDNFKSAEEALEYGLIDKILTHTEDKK
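ClpP 10 microg/mL final, pH 8 Tris/KCl buffer with BSA, glycerol, Tween-20; compound pinned in; FRET-FV substrate; RT 20 min; Ex320/Em430; ΔFRET vs ADEP 5.8 microM, DMSO, no enzyme.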
PINK1 expr mod: changes PINK1 expression; Potency, µM (series often up to 76.6 µM), without a hit: top-dose activation (PINK1 increase), actives largely listed as activators; PINK1 immunofluorescence, high-content cytometry, 24 h; AID 624263; actives 0.2% (n = 410,000); active means well fitted activation curve with a large enough effect; inconclusive means small, poorly fitted or top-dose-only effect; cell line not stated here; further: % of control where 0% means no effect; nearly all actives have a fitted effect of over 65% in size
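Stable cell line treated 24 h with compounds at 5 concentrations (CCCP controls), then fixed and immunostained for PINK1 plus nuclear and cell stains; PINK1 immunofluorescence quantified by laser-scanning microplate cytometry.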
* marks the source's active call; other numbers are inactive results; ? = inconclusive; . = no result shown; [ ] = dose if it differs, or a comment. Only some compounds are listed: those with a hit (about 8.1% of all), similar ones and a draw of the others. Unless noted, the call rests on the fitted dose curve; in most records, active means well fitted curve in the direction sought with a large enough effect; inconclusive means small, poorly fitted or top-dose-only effect, or another doubt; inactive means no such curve, though single readings can be large; an effect the other way counts as inactive or inconclusive. Potency means the concentration at half of the fitted maximal effect.

SMILES	RORgamma inh	Gal4-VP16 FLuc	Epigenetic derep	Sfp PPTase inh	ClpP mod	PINK1 expr mod
CCCCCC(=O)NC(=S)Nc1cccc(C(C)=O)c1	2.82µM*	?	0.0%	1.4%	.	-0.4%
Cc1cc(OC(C)C(=O)Nc2cccnc2)ccc1Cl (stereo not drawn)	22.4%	-11.3%	.	12.3%	.	-1.1%
Cc1ccccc1OCCSc1nc2ccc(NC(=O)c3cccs3)cc2s1	.	.	-2.4%	.	14.1µM*	1.8%
COc1cc([N+](=O)[O-])cc(/C=N/NC(=O)c2cc(-c3ccccc3)nc3ccccc23)c1O	2µM*	4.47µM*	-8.6%	24.0%	-1.3%	0.6%
Cc1cccc(C)c1OCCn1c(C2CC(=O)N(Cc3ccc(F)cc3)C2)nc2ccccc21 (stereo not drawn)	.	.	-4.2%	.	-1.6%	?
CC(=O)Nc1ncc(Cc2cccc(Cl)c2)s1	-19.8%	?	2.4%	13.3%	.	3.6%
O=C(/C=C/c1ccc[nH]1)c1ccccc1	22.8%	?	0.0%	56.2µM*	.	-1.0%
CCSc1nnc(NC(=O)NC(CC)(C(F)(F)F)C(F)(F)F)s1	-19.2%[10 µM]	?	2.4%	5.9%	1.4%	22.4µM*
CC(Nc1nc(Nc2ccc(F)cc2)nc(SCC(N)=O)n1)c1ccccc1 (stereo not drawn)	24.8%	1.2%	.	3.1%	0.3%	-2.4%
COc1cccc(CNc2ccc(F)c([N+](=O)[O-])c2)c1O	?	6.8%	-1.5%	12.2%	.	-1.4%
N#Cc1ccc(-c2cccs2)nc1SCc1c(F)cccc1Cl	.	.	0.0%	.	4.1%	19.4%
CNC(=S)NNC(=O)c1ccccc1Cl	?	-3.2%	0.5%	4.7%	-1.5%	1.0%
CN(C(N)=S)c1ccccc1	-34.3%	9.5%	-1.0%	16.3%	-5.3%	2.6%
COc1ccc(-c2nc(-c3ccccc3)c(NC(C)(C)C)o2)cc1	3.9%	0.1%	-0.1%	-1.9%	.	.
O=C(O)COc1ccc(Oc2ccccc2)cc1	?	12.6µM*	-0.9%	20.1%	-1.7%	0.3%
COc1ccc(NCc2cc3ccc(OC)cc3n(CC(=O)Nc3ccc(C)c(C)c3)c2=O)cc1	.	.	5.7%	.	1.3%	1.2%
C/C(=N\NC(=S)NC(C)C)c1cccc([N+](=O)[O-])c1	1.26µM*	3.98µM*	7.1%	13.3%	3.5%	2.8%
CCc1cccc(C)c1NC(=O)c1nc2ccccc2nc1N1CCCCC1	.	.	2.1%	.	3.1%	7.9%
Cc1cccc(NC(=O)CSc2nc(-c3cccs3)cc(C(F)(F)F)c2C#N)c1C	.	.	?	.	-12.1%	-0.2%
Cc1cc(C)nc(N/N=C/C=C/c2ccccc2)n1	1.26µM*	7.94µM*	-14.4%	-6.4%	-1.5%	1.7%
CCCn1c(-c2ccc(F)cc2)nc2c(NC(C)CCCN(CC)CC)nc(C)nc21 (stereo not drawn)	-30.1%	-11.1%	-0.5%	1.8%	.	.
Cn1c(-c2ccccc2)cnc1N	12.6µM*	-11.0%	-0.9%	16.7%	-0.7%	7.2%
Cc1ccc(CN(C(=O)COc2c(C)cccc2C)C2CCS(=O)(=O)C2)o1 (stereo not drawn)	.	.	-1.9%	.	-0.3%	0.9%
O=C(c1ccc2c(c1)N(Cc1ccc(Cl)cc1)C(=O)c1ccccc1S2=O)N1CCN(c2ccccc2F)CC1 (stereo not drawn)	.	.	-1.1%	.	0.1%	2.9%
Clc1ccc(-c2c[n+](Cc3cccc(Cl)c3)c3n2CCC3)cc1	?	-8.9%	1.0%	0.5%	1.1%	-2.2%
SMILES	RORgamma inh	Gal4-VP16 FLuc	Epigenetic derep	Sfp PPTase inh	ClpP mod	PINK1 expr mod
CCc1ccc(C2C(C(=O)Nc3ccccc3OC)=C(C)Nc3nc(SCc4ccccc4)nn32)cc1 (stereo not drawn)	.	.	-1.8%	.	-16.1%	-1.2%
O=C(Nc1ccccn1)c1cc2ccccc2o1	3.98µM*	6.31µM*	-4.9%	12.6%	-0.1%	0.6%[38.3 µM]
Clc1ccc(C2C3=C(Nc4ncnn42)c2ccccc2CC3)cc1 (stereo not drawn)	14.1µM*	?	0.7%	-12.5%	.	.
COC(=O)[C@@H]1CCCN1C(=O)c1cnn(-c2ncc3c(n2)-c2ccccc2CCC3)c1C1CC1	.	.	.	.	.	2.8%
O=C(COc1ccccc1Br)c1ccc(O)cc1O	10µM*	?	0.9%	5.7%	1.1%	2.6%[38.3 µM]
CCn1c(SCC(=O)N(C)c2c(N)n(Cc3ccccc3)c(=O)[nH]c2=O)nc2ccccc21	8.0%	-3.7%	-4.9%	28.2µM*	.	0.2%
O=C(O)CCSc1nnc(-c2ccncc2)n1-c1ccccc1	15.8%	0.2%	-0.9%	3.4%	1.4%	-0.1%
O=C(N/N=C/c1ccc(N2CCCCC2)o1)c1ccccc1	5.01µM*	5.01µM*	0.0%	-107.5%	-3.0%	-0.9%
COc1ccc2c(c1)c1c(c(=O)n(Cc3ccccc3)c(=O)n1Cc1ccccc1)n2C	.	.	0.8%	.	?	3.2%
Cc1nc2ccc(NC(=O)c3ccc4ccccc4n3)cc2s1	2.0%	14.6%	0.0%	7.6%	.	8.7%
O=C(N/N=C/c1cccs1)c1cc(-c2ccc3ccccc3c2)n[nH]1	3.16µM*	5.01µM*	0.0%	-1.1%	28.3%	4.4%
CCc1ccccc1Nc1cc(C(=O)NCc2ccc(C)cc2)c2ccccc2n1	.	.	-1.3%	.	?	1.6%
CCOC(=O)c1c(-c2ccccc2)csc1NC(=O)CSc1nc(N)cc(N)n1	?	-17.6%	-1.1%	8.8%	-2.3%	-0.2%
CC(=O)Nc1sc(N/N=C/c2ccccc2)nc1-c1ccc(C)cc1	-16.7%	2.5%	-0.4%	-3.6%	-0.1%	-0.2%
Cc1cccc(NC(=O)Cn2c(=O)c3cccn3c3ccccc32)c1C	.	.	0.0%	.	-0.1%	0.2%
Cc1ccc(CNc2oc(-c3ccc(COc4ccc(C)cc4)o3)nc2C#N)cc1	.	.	-0.8%	.	25.1µM*	0.3%
CCc1nnc(NC(=O)c2ccc(S(=O)(=O)N(CC(C)C)CC(C)C)cc2)o1	0.316µM*	0.355µM*	-1.0%	15.3%	-1.0%	3.4%
Cc1c(C(=O)NC(=S)Nc2ccc3c4c(cccc24)CC3)cccc1[N+](=O)[O-]	2.24µM*	5.01µM*	-1.7%	14.0%	4.8%	?
Cc1ccc(CNc2cnccn2)cc1	11.2%	6.8%	-0.9%	20.1%	14.1µM*	16.5%[38.3 µM]
O=C(N/N=C/c1cccnc1)c1cc(Br)ccc1O	?	-19.7%	.	6.7%	-2.6%	-2.9%
CC(C)C(=O)N(c1cc2sc(=O)oc2c2ccccc12)S(=O)(=O)c1cccs1	22.4µM*	?	10.1%	10µM*	-6.3%	?
COc1cc(OC)c(NC(=O)c2cc(CN3CCOCC3)on2)cc1Cl	.	.	0.0%	.	0.7%	1.8%
CC(C)C[C@H](NC(=O)c1[nH]cnc1C(=O)N[C@@H](Cc1ccccc1)C(=O)OC(C)(C)C)C(=O)OCc1ccccc1	7.94µM*	?	.	19.8%	1.1%	10.5%
COc1cc(C)ccc1OCCSc1nc2ccc(NC(=O)c3ccc4c(c3)OCO4)cc2s1	.	.	3.2%	.	22.4µM*	0.9%

Screening results deposited in PubChem by National Center for Advancing Translational Sciences (NCATS).
